23 molecules from paper PMC6925144, “A prospective compound screening contest identified broader inhibitors for Sirtuin 1” (Scientific Reports, 2019) can be followed below.

Whole data set: some 3,200 compounds, median “TSA(with NAD+) / Primary screening (TSA) / delta Tm (K)” near -0.04, cut for the highest 2% near 0.37. This excerpt belongs to a sample that is enriched for the highest values.

The assay deals with NAD-dependent deacetylase Sirtuin 1 (human, UniProt Q96EB6). Kind of assay: primary screen, delta tm. Also on record: single well (n = 1, as 'the same TSA'). Particulars: 10 µM.
Chain of NAD-dependent deacetylase Sirtuin 1 (Q96EB6 2-747 limits assumed): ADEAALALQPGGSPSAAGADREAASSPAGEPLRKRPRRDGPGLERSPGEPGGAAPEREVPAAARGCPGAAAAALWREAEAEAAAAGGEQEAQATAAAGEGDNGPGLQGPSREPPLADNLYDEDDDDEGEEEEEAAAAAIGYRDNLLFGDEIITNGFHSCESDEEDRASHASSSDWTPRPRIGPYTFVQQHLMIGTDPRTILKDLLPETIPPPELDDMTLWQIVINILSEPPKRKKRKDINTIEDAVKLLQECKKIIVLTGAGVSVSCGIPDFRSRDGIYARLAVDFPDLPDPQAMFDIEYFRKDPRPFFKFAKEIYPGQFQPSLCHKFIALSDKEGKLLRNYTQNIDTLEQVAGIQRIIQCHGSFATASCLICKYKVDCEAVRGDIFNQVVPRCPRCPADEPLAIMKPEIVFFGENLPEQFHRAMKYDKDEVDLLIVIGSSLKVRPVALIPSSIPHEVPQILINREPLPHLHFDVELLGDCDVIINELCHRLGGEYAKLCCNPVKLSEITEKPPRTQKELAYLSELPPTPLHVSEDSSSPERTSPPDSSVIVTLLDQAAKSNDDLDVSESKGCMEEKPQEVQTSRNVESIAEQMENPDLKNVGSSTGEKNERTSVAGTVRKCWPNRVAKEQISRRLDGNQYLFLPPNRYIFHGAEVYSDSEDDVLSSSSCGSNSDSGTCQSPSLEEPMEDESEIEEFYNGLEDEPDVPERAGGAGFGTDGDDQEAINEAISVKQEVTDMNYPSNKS
Regarding `NC(=O)C1CN(c2nc(C3CC3)nc3sc4c(c23)CCCC4)CCO1` (centres unmarked), the “TSA(with NAD+) / Primary screening (TSA) / delta Tm (K)” value is recorded as -0.19 K.

With `O=C1NC(=S)NC(=O)C1=Cc1cn(-c2ccccc2)nc1-c1cc2ccccc2oc1=O`, the “TSA(with NAD+) / Primary screening (TSA) / delta Tm (K)” value was found to be -0.05 K. The figure for `CC(=O)Nc1ccc(NC(=O)c2cccc(C(N)=O)c2)cc1C` is -0.12 K. The value for `CCCCn1ccnc1C(=O)c1cccc(S(=O)(=O)N(C)c2ccccc2)c1` was -0.08 K; that for `Cc1ccc(N(C)S(=O)(=O)c2cccc(C(=O)Nc3cccc(C(=O)NC4CC4)c3)c2)cc1` was -0.03 K. The figure for `COc1ccc(N(C)S(=O)(=O)c2cccc(C(=O)Nc3cccc4ccccc34)c2)cc1` is -0.09 K; for `Cc1ccccc1CNC(=O)CSc1nc2ccsc2c(=O)n1C` it is -0.22 K; for `Cc1ccc(N(C)S(=O)(=O)c2cccc(C(=O)Nc3ccc4c(c3)C(=O)N(C)C4=O)c2)cc1` it is 0.89 K. Turning to `N#C/C(=C\c1[nH]c2ccccc2c1Cl)C(N)=O`, the “TSA(with NAD+) / Primary screening (TSA) / delta Tm (K)” value was -0.09 K. The value for `COc1ccccc1NS(=O)(=O)c1ccc(NC(=O)CNC(=O)C23CC4CC(CC(C4)C2)C3)cc1` was 0.08 K. In the case of `COc1cc(C=C(C(=O)NCC2CCCO2)C(=O)NCC2CCCO2)ccc1OCC(=O)Nc1ccc(C)cc1` (centres unmarked), the “TSA(with NAD+) / Primary screening (TSA) / delta Tm (K)” value was -0.15 K. The figure for `Cc1ccc(-c2cc(C(=O)OC(C)C(=O)Nc3cccc([N+](=O)[O-])c3)[nH]n2)cc1` (centres unmarked) is 0.25 K; for `Cc1nc(-c2ccc(CCNC(=O)c3ccc(NC(=O)c4cccs4)cc3)s2)cs1` it is 0.58 K. The figure for `CN(c1ccccc1)S(=O)(=O)c1cccc(NC(=O)c2cccc(C#N)c2)c1` is 0.08 K; for `Cc1nc(-c2ccccn2)[nH]c(=O)c1CC(=O)NCCc1cccc2cccnc12` it is 0.28 K; for `C[C@@H](N)CCO` it is -0.05 K.

In the case of `Cc1cc(C=C2C(=O)NC(=S)NC2=O)c(C)n1-c1ccc(F)cc1`, the “TSA(with NAD+) / Primary screening (TSA) / delta Tm (K)” value is on record as -0.48 K. The value for `COc1cc(/C=N/NC(=O)c2cc3c(s2)CCCC3)ccc1OCC(=O)Nc1ccc(C)cc1` was 0.52 K; that for `COc1ccc(N(C)S(=O)(=O)c2cccc(C(=O)Nc3ccc(Br)cc3F)c2)cc1` was 0.36 K; that for `COC1CCCC1NC(=O)Cc1sc(S)nc1C` (centres unmarked) was -0.26 K. The value for `Cc1ccc(S(=O)(=O)N2CCCCC2)cc1NC(=O)COC(=O)c1ccccc1SCC(=O)N1CCCC1` was -0.01 K; that for `O=C(NCc1ccccc1O)c1ccc2c(c1)C(=O)c1ccccc1-2` was -0.03 K; that for `CN(c1ccccc1)S(=O)(=O)c1ccc(C(=O)Nc2cccc(S(=O)(=O)N3CCOCC3)c2)cc1` was -0.01 K.
